# Experimental data from PubChem BioAssay (NCI).
# Where “and” joins values, the source holds several entries; their conditions need not be identical. Equal values may be shown once. The panel holds about 83,000 compounds, 20% with a hit somewhere; the sample as a whole holds those more often.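 Single-concentration screen, 48 h exposure, 96-well plates. Endpoint: percent growth. Below 10 = active.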 Calls of active or inactive are those of the source.
# Test system: HL-60(TB) leukemia
# Assay: NCI-60 one-dose screen, 48 h (100 = growth as untreated, 0 = no growth, -100 = all killed)
# Conditions: 10 µM unless noted
row,Compound,growth
1,COc1cc(C(=O)c2ccc3c(c2)OCO3)cc(OC)c1OC,1.04% (active) and 22.6% (inactive)
2,CSc1nc(N)c(N)c(N)n1,77.8% (inactive)
3,O=c1scc(-c2ccc(C(F)(F)F)cc2)s1,92.7% (inactive)
4,N#Cc1cc(-c2nc3ccccc3s2)c(=O)n(NS(=O)(=O)c2ccc(Cl)cc2)c1N,103% (inactive)
5,O=C(c1c(F)ccc(NS(=O)(=O)N2CC[C@@H](F)C2)c1F)c1c[nH]c2ncc(-c3cnc(C4CC4)nc3)cc12,35.6% (inactive)
